Common to all, as to experiment: bioluminescence (viable cell) signal fold change after vs before treatment, normalised to DMSO (ratio); higher = more tumour cell growth / less inhibition
Holding throughout (details): 10 µM; treatment time 6 days

Assay [1] concerns LEGO organoid PT (PTEN-/-; TP53-/-). Here is the method:
(§1)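 Luc2-labelled iPSC-derived glioblastoma-like organoids (LEGOs, genotypes PT = PTEN-/-;TP53-/-, PTCC = plus CDKN2A/B-/-, PTN = plus NF1-/-) were treated with 10 uM drug for 6 days (applied every other day) at 37 C. Bioluminescence imaging was done before treatment and 2 days after the last dose. BLI signals were normalised to the DMSO control on the same day and then to the pre-treatment signal (N=3).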

The subject of assay [2] is LEGO organoid PTCC (PTEN-/-; TP53-/-; CDKN2A-/-; CDKN2B-/-). Here is the method:
as §1

For assay [3], the system named is LEGO organoid PTN (PTEN-/-; TP53-/-; NF1-/-). As for the experimental part:
as §1

Counter-ions that a name gives are not always drawn.

Regarding `O.O.O.O.O.O.O.O=C1CN(/N=C/c2ccc(-c3ccc([N+](=O)[O-])cc3)o2)C(=O)[N-]1.O=C1CN(/N=C/c2ccc(-c3ccc([N+](=O)[O-])cc3)o2)C(=O)[N-]1.[Na+].[Na+]` [Dantrolene sodium hemiheptahydrate], the values for the bioluminescence in assay [1], in assay [2] and in assay [3] were 0.935, 2.4 and 2.84, respectively.

In the case of `CC(=O)O.Cc1c(-c2ccc(O)cc2)n(Cc2ccc(OCCN3CCCCCC3)cc2)c2ccc(O)cc12` [Bazedoxifene acetate], the bioluminescence in assay [1] turned out to be 0.897; in assay [2] it was 1.37; in assay [3], 0.0363.

On to `Nc1nc(Cl)nc2c1ncn2[C@H]1C[C@H](O)[C@@H](CO)O1` [Cladribine], for which the bioluminescence in assay [1] turned out to be 1.81; in assay [2] it was 1.17; in assay [3], 1.05.

`Cc1ccc(Nc2nccc(N(C)c3ccc4c(C)n(C)nc4c3)n2)cc1S(N)(=O)=O.Cl` [Pazopanib HCl]: the bioluminescence in assay [1] is 0.626; in assay [2] it was 1.41; in assay [3] it was 1.02.

On to `CN(C/C=C/c1ccccc1)Cc1cccc2ccccc12.Cl` [Naftifine hydrochloride], for which the bioluminescence in assay [1] was determined as 0.607; in assay [2] it was 1.3; in assay [3] it was 0.535.

For the compound `C[C@]12C=CC(=O)C=C1CC[C@@H]1[C@@H]2C(=O)C[C@@]2(C)[C@H]1CC[C@]2(O)C(=O)CO` [Prednisone], the bioluminescence in assay [2] is 0.989; in assay [3], 1.29.

As to `COc1cc(Nc2c(C#N)cnc3cc(OCCCN4CCN(C)CC4)c(OC)cc23)c(Cl)cc1Cl` [Bosutinib], the bioluminescence in assay [1] was 1.24; in assay [2], 0.731; in assay [3] it was 0.669.

`CCCCC1C(=O)N(c2ccccc2)N(c2ccccc2)C1=O` [Phenylbutazone]: the values for the bioluminescence in assay [1], in assay [2] and in assay [3] were 2.33, 1.76 and 2.68, respectively.

Consider `CCN1CCN(C(=O)N[C@@H](C(=O)N[C@@H]2C(=O)N3[C@@H]2SC(C)(C)[C@@H]3C(=O)[O-])c2ccccc2)C(=O)C1=O.[Na+]` [Piperacillin sodium salt], for which the bioluminescence in assay [1] was 1.08; in assay [2] it was 1.11; in assay [3] it was 0.935.

As for `CCCC(CCC)C(=O)O.CCCC(CCC)C(=O)[O-].[Na+]` [Divalproex Sodium], the bioluminescence came out at 0.727 in assay [1], 0.404 in assay [2] and 0.401 in assay [3].

Consider `CS(=O)(=O)O.Cc1ccc(NC(=O)c2ccc(CN3CCN(C)CC3)cc2)cc1Nc1nccc(-c2cccnc2)n1` [Imatinib Mesylate], for which the bioluminescence is 0.751 in assay [1], 1.35 in assay [2] and 2.11 in assay [3].

Take `CC/C(=C(\c1ccccc1)c1ccc(OCCN(C)C)cc1)c1ccccc1` [Tamoxifen]: the bioluminescence amounted to 0.646 in assay [1], 0.468 in assay [2] and 0.103 in assay [3].

Consider `CCCCN1CCCCC1C(=O)Nc1c(C)cccc1C.Cl` (stereo not given) [Bupivacaine hydrochloride], for which the bioluminescence was 1.37 in assay [1], 1.22 in assay [2] and 0.809 in assay [3].

Turning to `CCc1nc(N)nc(N)c1-c1ccc(Cl)cc1` [Pyrimethamine], the bioluminescence in assay [1] worked out at 0.65; in assay [2], 1.06; in assay [3], 0.803.

Regarding `CC1=C(CC(=O)O)c2cc(F)ccc2/C1=C\c1ccc(S(C)=O)cc1` (stereo not given) [Sulindac], the bioluminescence is 2.8 in assay [1], 1.38 in assay [2] and 1.47 in assay [3].

Regarding `C[C@@](Cc1ccc(O)c(O)c1)(NN)C(=O)O.O` [Carbidopa Hydrate], the bioluminescence in assay [2] came out at 0.96; in assay [3], 1.55.

For the compound `Oc1c(I)cc(Cl)c2cccnc12` [Clioquinol], the bioluminescence in assay [1] was 0.859; in assay [2], 1.47; in assay [3], 2.47.

For `CN1CC(=O)N2[C@H](c3ccc4c(c3)OCO4)c3[nH]c4ccccc4c3C[C@@H]2C1=O` [Tadalafil], the bioluminescence in assay [1] turned out to be 1.59; in assay [2], 1.47; in assay [3], 0.562.

For `CS(=O)(=O)c1ccc(C(=O)Nc2ccc(Cl)c(-c3ccccn3)c2)c(Cl)c1` [Vismodegib], the bioluminescence in assay [1] was 0.63; in assay [2], 2.45; in assay [3], 0.888.

In the case of `Cc1nc(Nc2ncc(C(=O)Nc3c(C)cccc3Cl)s2)cc(N2CCN(CCO)CC2)n1` [Dasatinib], the figures for the bioluminescence in assay [1], in assay [2] and in assay [3] were 0.748, 0.977 and 2, respectively.

On to `COC(=O)/C=C/C(=O)OC` [Dimethyl fumarate], for which the bioluminescence is 0.94 in assay [2] and 1.44 in assay [3].

As to `NC(CO)(CO)CO.O=C(c1ccccc1)c1ccc2n1CCC2C(=O)O` (stereo not given) [Ketorolac tromethamine salt], the values for the bioluminescence in assay [1], in assay [2] and in assay [3] were 1.75, 1.57 and 2.19, respectively.

Turning to `COc1c(N2CCNC(C)C2)c(F)cc2c(=O)c(C(=O)O)cn(C3CC3)c12` (stereo not given) [Gatifloxacin], the bioluminescence in assay [2] was 0.933; in assay [3] it was 4.79.

As for `Nc1nc(=O)c2c(CCc3ccc(C(=O)N[C@@H](CCC(=O)[O-])C(=O)[O-])cc3)c[nH]c2[nH]1.Nc1nc(=O)c2c(CCc3ccc(C(=O)N[C@@H](CCC(=O)[O-])C(=O)[O-])cc3)c[nH]c2[nH]1.O.O.O.O.O.[Na+].[Na+].[Na+].[Na+]` [Pemetrexed Disodium Hydrate], the bioluminescence was 0.95 in assay [2] and 1.05 in assay [3].

With `CN1[C@@H]2CC[C@H]1C[C@@H](OC(c1ccccc1)c1ccccc1)C2.CS(=O)(=O)O` [Benztropine mesylate], the bioluminescence worked out at 0.793 in assay [2] and 0.419 in assay [3].

In the case of `Cc1cc(NS(=O)(=O)c2ccc(N)cc2)no1` [Sulfamethoxazole], the bioluminescence amounted to 1.56 in assay [2] and 1.8 in assay [3].

Regarding `COc1cc2ncnc(Nc3ccc(F)c(Cl)c3)c2cc1NC(=O)/C=C/CN1CCCCC1` [Dacomitinib], the bioluminescence in assay [2] turned out to be 0.0502; in assay [3], 0.

Regarding `NS(=O)(=O)c1cc2c(cc1Cl)N=CNS2(=O)=O` [Chlorothiazide], the bioluminescence in assay [2] was 1.63; in assay [3] it was 1.33.
